Experimental data from PubChem BioAssay (NCATS).
Inconclusive results are not listed. A number with no mark means an inactive call. Calls follow the shape of the dose curve; as a rule, active = well fitted inhibition curve with a large enough effect; inconclusive = small, poorly fitted or top-dose-only effect; inactive = flat fitted curve, though single readings scatter.

These compounds were tested against Calcium and integrin-binding protein 1 (Homo sapiens) (UniProt Q99828) (assay: Primary qHTS for Identification of Calcium Integrin Binding Protein 1 (CIB1) Competitor (AID 1508620; also: top concentration of the series differs between compounds)). Details: CIB1-GST / FITC-alphaIIb peptide fluorescence polarization; series mostly up to 114 µM; activity change, negative = inhibition: at the top concentration.
How it was run: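 Fluorescence polarization competition: GST-tagged CIB1 (1 uM final) preincubated with compound 15 min at room temperature, then FITC-labelled alphaIIb peptide (100 nM final) added. After 15 min at room temperature, polarization read at Ex 480/Em 540.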
% is scaled to controls: 0 for no effect and ±100 for the full control effect.

Sequence of Calcium and integrin-binding protein 1 (Homo sapiens) (Q99828 whole entry, looked up): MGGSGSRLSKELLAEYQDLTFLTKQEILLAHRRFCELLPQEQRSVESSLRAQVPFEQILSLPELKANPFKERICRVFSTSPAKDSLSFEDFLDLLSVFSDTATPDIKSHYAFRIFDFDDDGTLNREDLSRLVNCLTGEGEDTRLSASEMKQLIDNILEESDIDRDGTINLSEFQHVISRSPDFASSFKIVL

Row | SMILES | activity change, negative = inhibition [%]
1 | COc1ccc(-n2cnc3c(c2=N)C(c2cccc(OC)c2)c2c(ccc4ccccc24)O3)cc1 (configuration not stated) | 5.41
2 | Fc1ccccc1-c1nc(NCc2ccc(-c3cccnc3)cc2)c2ccccc2n1 | 2.9
3 | O=S(=O)(c1ccc2c(c1)OCCO2)N1CCN(S(=O)(=O)c2c(F)cccc2F)CC1 | -4.79
4 | CS(=O)(=O)Nc1cccc(-c2cc(F)c(S(=O)(=O)N3CCN(S(=O)(=O)c4ccc5c(c4)OCCO5)CC3)cc2F)c1 | -17.9
5 | Cc1nc(CN=C2NC3=C(C(=O)CCC3)C(c3[nH]ncc3Cl)N2)cs1 (configuration not stated) | -2.94
6 | COc1ccc(C2=Nn3c(nnc3-c3ccccc3O)SC2)cc1 | -0.42
7 | O=C1CCc2cc(S(=O)(=O)Nc3ccc(F)c(Cl)c3)ccc2N1 | -3.43
8 | CC(=O)NC(c1ccco1)c1cc(Br)c2cccnc2c1O (configuration not stated) | -20.8
9 | O=C1c2ccccc2C(=O)N1c1cccc(O)c1 | 0.998
10 | O=C(c1ccccc1)N1CCN(c2nc(-c3cccs3)nc3ccccc23)CC1 | 3.74
11 | O=C1CCCC2=C1C(c1[nH]ncc1Cl)N=C(Nc1ccn[nH]1)N2 (configuration not stated) | -3.46
12 | Cc1ccc(CNc2ccc(N3CCNCC3=O)cc2)cc1 | 2.31
13 | Cc1ccc(-c2ccc(=O)n(CC(=O)NCCc3cnc[nH]3)n2)cc1 | 4.8
14 | O=C(NCCc1nc2ccccc2n1CCOc1ccccc1[N+](=O)[O-])C1CCCCC1 | -1.21
15 | Clc1ccccc1-c1ccc2ncnc(NCc3ccc4c(c3)OCO4)c2c1 | 2.27
16 | CCOc1ccc(NC(=O)Nc2ccc(-c3nc4ccccc4[nH]3)cc2)cc1 | -3.49
17 | O=C(Nc1ccc(Cl)c([N+](=O)[O-])c1)Nc1cccc(-c2ccncc2)n1 | 1.84
